Reference: PubChem BioAssay (NCATS)
Inconclusive results are not listed. Where a call stands in place of a potency, no number is given. Activity calls are given as the source filed them. Unless noted, calls follow the shape of the dose curve; as a rule, active = well fitted curve in the direction sought with a large enough effect; inconclusive = small, poorly fitted or top-dose-only effect, or another doubt; inactive = no such curve, though single readings can be large; an effect the other way counts as inactive or inconclusive.

How the values were obtained:
[1] = qHTS Assay for Identification of Small Molecule Agonists for NFkB Signaling Pathway. (AID 624478);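 also: compounds tested together with TNF alpha at its EC50 of 10 pM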
Method in brief: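 ME-180 cervical carcinoma, stable NFkB-RE beta-lactamase reporter; 1000 cells/well, overnight attachment; cpd + TNF alpha 10 pM final, 5 h 37 C; LiveBLAzer 2 h RT; FRET 460/530 nm, ex 405 nm.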

[2] = Cell Proliferation Assay against the TMD8 Cell Line (AID 651645); conditions: TMD8 DLBCL cell line proliferation/viability; at 46.1 µM (top of the series) unless noted;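 also: cells exposed to compound for 48 h before reading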
Method in brief: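 Luminescent ATP read-out (CellTiter-Glo, 15 min RT) after 48 h compound exposure of log-growing TMD8 cells at 37C; percent activity scaled between DMSO as 100% and 9.2 uM bortezomib final as 0%.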

[3] = Cell Proliferation Assay against the HBL1 Cell Line (AID 651646); conditions: HBL1 DLBCL cells; at 46.1 µM (top of the series) unless noted;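 also: cells exposed to compound for 48 h before reading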
Method in brief: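 Luminescent ATP read-out (CellTiter-Glo) after 48 h compound exposure of HBL1 cells at 37 °C; percent activity was scaled between DMSO as 100% and 9.2 uM bortezomib (final) as 0%.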

[4] = Cell Proliferation Assay against the TMD8 Cell Line (Caspase readout at 16 hrs) (AID 651712)
Method in brief: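 Apoptotic response of TMD8 cells was judged from caspase 3/7 activation following a 16 hour compound incubation at 37 °C. Luminescent signal was converted to percent activity, with DMSO set as 0% and 9.2 uM final bortezomib as 100%.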

[5] = Cell Proliferation Assay against the TMD8 Cell Line (Caspase readout at 8 hrs) (AID 651713); also: potency is read from the fitted curve at half-maximal effect
Method in brief: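 Seed log-phase TMD8 cells, add compound by pin tool, incubate 8 h at 37C under 5% CO2, equilibrate to room temperature, add Caspase-Glo, wait 15 min, read luminescence; percent activity uses DMSO and 9.2 uM bortezomib controls.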

[6] = Cytotoxicity counterscreen for NFkB agonists and antagonists (AID 624476);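 also: cells exposed to compound for 48 hours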; also: potency is read from the fitted curve at half-maximal effect
[7] = qHTS Assay for Identification of Small Molecule Antagonists for NFkB Signaling Pathway. (AID 624479; calls by dose curve;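 also: pathway stimulated with TNF alpha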; also: potency is read from the fitted curve at half-maximal effect)

| SMILES | outcome [1] | viability (% of control) [2] | viability, percent of control [3] | Potency [4] | Potency [5] | Potency [6] | Potency [7] |
| --- | --- | --- | --- | --- | --- | --- | --- |
| Cc1c(CCOc2ccc(C(=O)O)cc2)c2cc(Cl)ccc2n1C(c1ccccc1)c1ccccc1 | inactive | 79.3% | 34.4% | inactive | inactive |  |  |
| O=C(C1CC1)N1CC[C@@H](Cn2c(-c3ccc(-c4ccc5occc5c4)cc3)nc3cnccc32)C1 | inactive | 5.56% | 48.4% |  | 26.4 µM (active) | inactive |  |
| COc1ccc(-c2c(-c3ccc(O)cc3O)n[nH]c2C)cc1 | inactive | 86.4% | 72.3% |  | inactive | inactive |  |
| O=C(NOC[C@H](O)CO)c1ccc(F)c(F)c1Nc1ccc(I)cc1F | inactive | 79.1% |  | inactive | inactive |  | inactive |
| CC1(C)CNc2cc(NC(=O)c3cccnc3NCc3ccncc3)ccc21 | inactive | 49.2% | 86% |  | inactive | inactive |  |
| COc1cc(F)c(F)c(Nc2ccc(I)cc2F)c1NS(=O)(=O)C1(C[C@H](O)CO)CC1 | inactive | 69.3% | 62.4% |  | inactive |  | 5.95 µM (active) |
| CC[C@H](Nc1ncnc2nc[nH]c12)c1nc2cccc(F)c2c(=O)n1-c1ccccc1 | inactive | 19.3% | 68.9% |  | inactive |  | inactive |
| CN(C)c1ccc(C2Nc3ccc4ccccc4c3C3=C2C(=O)CC(C)(C)C3)cc1Br (stereo not drawn) | inactive | 64.8% | 69.1% |  | inactive | inactive |  |
| O=C(O)c1ccc(-c2c[nH]c3ccc(-c4ccccc4)cc23)cc1C1CCCC1 | inactive | 83.2% | 93.3% |  | inactive |  | 14.9 µM (active) |
| COc1ccc(COc2cc3oc(=O)c4cc(C(C)O)ccc4c3cc2OC)cc1 (stereo not drawn) |  | 57.4% | 45.7% |  |  |  | inactive |
| C[C@]1(c2nc3c(C(N)=O)cccc3[nH]2)CCCN1 | inactive | 57.1% | 89.5% |  | inactive | inactive |  |
| c1ccc(-c2nn3c(c2-c2ccnc4cc(OCCN5CCOCC5)ccc24)CCC3)nc1 | inactive | 41.4% | 77.9% |  | inactive | inactive |  |
| Cc1cc(C=c2sc3nc4ccccc4n3c2=O)c(C)n1-c1ccccc1 | inactive | 43.9% | 43.7% |  | inactive |  | inactive |
| Cc1cc([C@@H](C)Nc2ccccc2C(=O)O)c2nc(N3CCOCC3)cc(=O)n2c1 | inactive | 14.9% | 45.6% | inactive | inactive |  | inactive |
| CCCCCCCc1ccc(CCc2cccc(O)c2C(=O)O)cc1 | inactive | 64.1% | 51.5% |  | inactive | 23.5 µM (active) |  |
| Cc1cc2c(F)c(Oc3ncnn4cc(OC[C@@H](C)O)c(C)c34)ccc2[nH]1 | inactive | 42.5% | 34.5% |  | inactive |  |  |
| O=C(OCC#CCSc1nnc(-c2ccc3ccccc3c2)o1)c1cc2ccccc2s1 |  | 90% | 86.3% |  | inactive | inactive | inactive |
| CN(C)c1ccc(Nc2nc(N)n(C(=O)c3c(F)cccc3F)n2)cc1 | inactive | 28.9% | 46.5% |  | inactive |  | 14.9 µM (active) |
| CCOc1ccn(-c2ccc(F)cc2)c(=O)c1C(=O)Nc1ccc(Oc2ccnc(N)c2Cl)c(F)c1 | inactive | 53.5% | 68.6% |  |  |  | 16.8 µM (active) |
| Cc1ccc(-n2nc(C(C)(C)C)cc2NC(=O)Nc2ccc(OCCN3CCOCC3)c3ccccc23)cc1 | inactive | 66.7% | 65.5% |  | inactive | inactive |  |
| O=C(Nc1cccnc1)N1CCC(Cc2cccc(Oc3ccc(C(F)(F)F)cn3)c2)CC1 | inactive | 36.7% | 46.1% |  |  |  |  |
| Cc1cccc(-c2nn(C(=S)Nc3ccccc3)cc2-c2ccnc3ccccc23)n1 | inactive | 60.3% | 94.2% |  | inactive | inactive |  |
| Cc1cc(SCc2sc(-c3ccc(C(F)(F)F)cc3)nc2C)ccc1OCC(=O)O | inactive | 88.2% | 114% |  | inactive |  |  |
| COCCNCCCn1c(C(=O)CF)c(-c2ccc(C)cc2)c2c(N)ncnc21 |  | 75.8% | 86.2% | inactive | inactive | inactive | inactive |
| CCC(C)(C)C(=O)O[C@H]1C[C@@H](C)C=C2C=C[C@H](C)[C@H](CC[C@@H]3C[C@@H](O)CC(=O)O3)[C@H]21 |  | 80.7% [at 15.4 µM] | 94.3% [at 15.4 µM] | inactive |  |  |  |
